We go through 66 compounds from PubChem BioAssay AID1745849 (National Center for Advancing Translational Sciences (NCATS), 2022).

The whole screen tested about 2,100 compounds, of which about 320 (15%) were called active. About 52% were inconclusive and are not listed. The call rests on the fitted dose curve; in most records, active means well fitted cell-killing curve with a large enough effect; inconclusive means small, poorly fitted or top-dose-only effect, or effect the other way; inactive means flat fitted curve, though single readings scatter. This is one part of the list. Entries that show only a call come without a potency.
Potency means the concentration at half of the fitted maximal effect.

A short description of the test: Viability Counterscreen for CMV-Luciferase Assay of Inhibitors of ATXN expression. Further: nearly all actives have a fitted effect of over 55% in size. The conditions noted are these: HEK-293 CMV-luciferase cells viability, protease fluorescence, 24 h. In a few lines: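 Compounds are tested in a dilution series on HEK-293 cells carrying the CMV-driven luciferase. After a 24 hr incubation, a protease substrate (25 uM final, 30 min) gives the viability fluorescence, and SteadyGlo gives the reporter luminescence.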
`OCCN1CCN(C2CCC(c3ccc(F)cc3)c3ccc(F)cc32)CC1` (stereo unspecified): the Potency entry is “inactive”.

`Cc1sc(NC(=O)c2cc(-c3ccc(Cl)cc3)nc3ccccc23)c(C(N)=O)c1C`: the Potency was 8.91 µM (active). Then `S=C(Nc1cc(Cl)ccc1Oc1ccccc1)N1CCN(c2ccccn2)CC1`, with 25.1 µM (active); and `Cc1ccccc1Oc1cc(NC(=O)CCCn2nc(C)c([N+](=O)[O-])c2C)cc([N+](=O)[O-])c1`, with “inactive”; and `CCOC(=O)COc1ccc(Br)cc1/C=C/c1[nH]c(=O)[nH]c(=O)c1[N+](=O)[O-]`, with “inactive”.

As for `Cc1ccc(S(=O)(=O)c2c(N)n(CC3CCOC3)c3nc4ccccc4nc23)cc1` (stereo unspecified), the Potency entry is “inactive”.

`O=C1CN(C(=O)c2c(F)cccc2F)C(c2ccc(F)cc2)c2cc(Br)ccc2N1` (stereo unspecified): the Potency result is “inactive”. Then `COc1ccc(Nc2oc(COc3ccccc3OC)nc2C#N)cc1`, with “inactive”; and `COc1ccc(CCn2c(C)cc(C(=O)CSc3nc(N)cc(=O)[nH]3)c2C)cc1`, with “inactive”; and `Cn1c(=O)c2c(nc(SCCN3CCOCC3)n2Cc2cccc3ccccc23)n(C)c1=O`, with “inactive”. Then `Cc1ccc(N=Nc2ccc(O)c3ncccc23)cc1`, with 10 µM (active). Then `COc1ccccc1Cc1c(-c2ccco2)nc2c(C)cc(Br)cn12`, with 8.91 µM (active).

As for `C/C(=N\NC(=O)C12CCC(C)(C(=O)O1)C2(C)C)c1ccccc1O` (stereo unspecified), the Potency result was “inactive”. For the compound `Cc1cc(/C=N/n2cnnc2)c(C)n1-c1ccc(OCc2ccc(Cl)cc2Cl)cc1`, the Potency is 28.2 µM (active). Then `CCN1CCN(c2cc(C(C)C)nc3c(-c4ccccc4)c(C)nn23)CC1`, with “inactive”; and `COc1cc2cc(C(=O)NC(C)c3cccc4ccccc34)c(N)nc2cc1OC` (stereo unspecified), with “inactive”; and `O=C(NCc1ccccc1C(F)(F)F)c1cccc2c1C(=O)c1ccc(N3CCC(N4CCCCC4)CC3)cc1S2(=O)=O`, with “inactive”.

Turning to `Cc1sc2cc3c(c(C(=O)c4ccccc4)[n+]2c1C)-c1cccc2cccc-3c12`, the Potency is 10 µM (active). Then `O=C(N/N=C/c1ccc([N+](=O)[O-])o1)c1ccc2c(c1)OCO2`, with 17.8 µM (active); and `COc1ccc2c(-c3ccc(S(N)(=O)=O)cc3)c(-c3ccc(S(C)(=O)=O)cc3)sc2c1`, with “inactive”; and `Nc1ncn([C@@H]2O[C@H](CO)[C@@H](O)[C@H]2O)c(=O)n1`, with 6.31 µM (active). Then `COc1ccc(C)cc1NC(=O)CSc1ccc(-c2ccccn2)nn1`, with 12.6 µM (active). For `COC(=O)c1ccccc1S(=O)(=O)NNC(=O)Nc1ccccc1`, the Potency entry was “inactive”. The same measure for `CCn1c2ccccc2c2cc(NC(=O)COC(=O)c3ccccc3F)ccc21`: “inactive”; for `COC(=O)c1ccc(C(=O)Nc2cc(Cl)ccc2Cl)cc1NC(=O)c1ccc(N(C)C)cc1`: “inactive”; for `O=C(/C=C\c1ccccc1)NCC(=O)N/N=C/c1ccc(O)cc1O`: 10 µM (active). With `N#Cc1ccccc1NC(=O)C1SC(=Nc2ccccc2)C(C(=O)Nc2ccc(Cl)cc2)=C1N` (stereo unspecified), the Potency entry is “inactive”.

Take `Cc1ccc(Cl)cc1-c1ccc(C=Nc2ccc(N3CCOCC3)cc2)o1`: the Potency result was “inactive”. As for `Brc1cnc2nc(SCc3nc4ccccc4[nH]3)[nH]c2c1`, the Potency result was “inactive”.

As to `O=C(CCN1C(=O)C2CC=CCC2C1=O)Nc1nc(-c2ccc(F)c(F)c2)cs1` (stereo unspecified), the Potency result was “inactive”. The same measure for `Cc1ccc(S(=O)(=O)/C(=C/Cl)NC(=O)c2ccccc2)cc1`: 17.8 µM (active); for `CC(C)n1c(NCc2cc(Cl)ccc2O)nc2ccccc21`: “inactive”; for `COc1ccc(CC(=O)Nc2nc(-c3ccc(OC)c(OC)c3)cs2)cc1OC`: “inactive”. Take `Cn1nnnc1Sc1ncnc2scc(-c3cccs3)c12`: the Potency was 8.91 µM (active).

Consider `O=C(Cc1coc2cc3c(cc12)CCC3)OCC(=O)N1CCCC1=O`, for which the Potency result was “inactive”.

On to `O=C(CN1CCCc2ccccc21)N/N=C/c1ccccc1O`, for which the Potency entry is “inactive”. Then `O=S(=O)(Nc1cccc2cccnc12)c1ccccc1`, with “inactive”. The same measure for `Cc1ccc(-c2csc(N3CCN(c4cc5c(cc4Cl)nc(-c4ccncc4)n5CCOCCO)CC3)n2)cc1`: “inactive”.

Consider `COc1ccc(-c2csc(NC(=O)C3CCN(c4ncnc5sc(C)c(C)c45)CC3)n2)cc1OC`, for which the Potency was 8.91 µM (active). Then `CCC(=O)NC(c1ccco1)c1cc(Cl)c2cccnc2c1O` (stereo unspecified), with “inactive”; and `Cn1c(=O)c(C#N)c(-c2ccc(F)cc2)c2cc(C(=O)c3cc(Cl)cc(Cl)c3O)cnc21`, with “inactive”; and `O=C(N/N=C/c1ccccc1O)/C(=C/c1ccccc1)CCO`, with “inactive”. The same measure for `CC[C@]12c3[nH]c4ccc(Cl)cc4c3CCN1C(=O)[C@@H](CC(=O)NCC13CC4CC(CC(C4)C1)C3)C[C@@H]2C(=O)N1CCN(C(=O)c2ccco2)CC1`: 3.16 µM (active). Consider `Cc1nnc(SCC(N)=O)n1CC1CCCO1` (stereo unspecified), for which the Potency result is “inactive”.

On to `CC(C)(C)c1ccc(NC(=O)N2CCCN(c3c(Cl)cncc3Cl)CC2)cc1`, for which the Potency entry was “inactive”. On to `CC(=O)c1c(C)[nH]c(C(=O)Nc2nc(-c3ccc(-c4ccccc4)cc3)cs2)c1C`, for which the Potency was 11.2 µM (active). Then `COC(=O)c1cc(Cl)ccc1NCC(N)c1ccccc1` (stereo unspecified), with “inactive”; and `CCc1ccc(OCC(=O)N/N=C(\C)c2ccc(O)cc2O)cc1`, with “inactive”. The same measure for `Nc1c(C(=O)NCc2ccccc2)c2nc3ccccc3nc2n1-c1ccc2c(c1)OCO2`: “inactive”; for `CNc1ccc(Br)cc(C(=O)/C=C/c2ccc3c(c2)OCO3)c1=O`: “inactive”; for `O[C@@H]1[C@@H](O)C=C2CCN3Cc4cc5c(cc4[C@H]1C23)OCO5` (stereo partly specified): 6.31 µM (active).

As to `COc1ccc(NC(=O)N2CCN(c3nc(-c4cccc(OC)c4)cs3)CC2)cc1`, the Potency result is “inactive”. Then `CC1CC2(C)Oc3ccccc3CC2C(C)C1CNCCCN(C)C` (stereo unspecified), with 35.5 µM (active). Then `NC(=O)c1cccc(Nc2nc(C(N)Cc3ccc(C(F)(F)F)cc3)cs2)n1` (stereo unspecified), with “inactive”; and `CCCCC(=O)N(C)c1c(CC)nc2c(OCc3ccc(Cl)cc3Cl)cccn12`, with “inactive”; and `CCN1CCN(CCNC(=O)c2ccc(/C=C3/Sc4ccccc4N(Cc4cccc(C)c4)C3=O)cc2)CC1`, with “inactive”.

`CN(C)c1ccc(C(=O)N/N=C/c2cc(Br)cc(Br)c2O)cc1`: the Potency result is “inactive”. Then `COc1cccc2c1C(=O)c1c(O)c3c(c(O)c1C2=O)C[C@](O)(C(C)=O)C[C@H]3O[C@@H]1C[C@@H](N)[C@@H](O)[C@@H](C)O1`, with 0.891 µM (active). The same measure for `CCOc1ccccc1NC(=O)N1CCC(c2nc3ccccc3[nH]2)CC1`: “inactive”; for `CC(C)(O)C#Cc1ccc([C@@H]2C[C@H]3CN(c4ccccc4)C(=O)[C@]34CCCN24)s1`: 11.2 µM (active); for `O=C(CCCOc1ccc(Cl)cc1Cl)N/N=C/c1ccccc1O`: 3.98 µM (active). The same measure for `O=C(C1CCC(CNS(=O)(=O)c2cccc3nsnc23)CC1)N1CC=C(c2ccccc2)CC1` (stereo unspecified): “inactive”; for `Clc1ccc(COC(Cn2ccnc2)c2ccc(Cl)cc2Cl)c(Cl)c1` (stereo unspecified): “inactive”; for `COc1ccc2nc(NC(=O)C3CCN(S(=O)(=O)c4cccs4)CC3)sc2c1`: “inactive”. Turning to `CCC1(c2ccccc2)ON(c2c(Br)cccc2Br)C1=O` (stereo unspecified), the Potency was 17.8 µM (active). Then `CCCn1ncc(CN2CCC(C(=O)Nc3cccc(-c4cccc(F)c4)c3)CC2)c1C`, with “inactive”.
